Compound activity (PubChem BioAssay)
This is a sample that favours compounds with a hit; in the whole collection about 8% have one here.
SW480 rereplic = induces DNA re-replication in SW480 colon adenocarcinoma cells | Potency, µM (doses to about 46.1 µM), for inactives: top-dose re-replication activation, hits mostly activators | 1.8% of 340,000 active | AID 624297 | SW480 DNA re-replication, Hoechst DNA content imaging, 48 h; further: % of control where 0% means no effect; nearly all actives have a fitted effect of over 55% in size
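Cells (250 per well) received 23 nL compound or DMSO by pin tool and were kept 48 hr at 37 C, 5% CO2. Nuclei were then stained with Hoechst for 40 min and scanned for DNA content.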
KB-3-1 tox = kills parental KB-3-1 adenocarcinoma cells | KB-3-1 viability, CellTiter-Glo ATP luminescence, 72 h | Potency, µM (titrated, usually from 46.1 µM), hits mostly cytotoxic | 1.4% of 400,000 active | AID 1347075; further: on the % scale 0 is the no-effect control and ±100 the full control effect; nearly all actives have a fitted effect of over 60% in size
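Using CellTiter-Glo luminescence, growth of non-resistant KB-3-1 adenocarcinoma cells is assessed 72 h after pin-tool compound addition at 37 °C. Normalized responses across the concentration series yield fitted curves.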
KB-V1 MDR tox = kills drug-selected multidrug resistant KB-V1 cells | KB-V1 MDR cells viability, CellTiter-Glo, 72 h | Potency, µM (highest dose often 46.1 µM), actives largely listed as cytotoxic | 3.4% of 400,000 active; further: on the % scale 0 is the no-effect control and ±100 the full control effect; nearly all actives have a fitted effect of over 60% in size
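In this primary screen, KB-V1 cells overexpressing P-gp are incubated with library compounds (lowest to highest concentration) for 72 h at 37 degrees C before a luminescent ATP viability read.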
HT1080 IDH1KD tx = kills HT-1080 cells with IDH1 knockdown | HT-1080 IDH1 knockdown viability, ATP luminescence, 48 h | Potency, µM (titrated, usually from 46.1 µM), without a hit: at the top dose activity, negative = toxicity, actives largely listed as cytotoxic | 2% of 360,000 active | AID 686971;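 further: 0% = DMSO wells and -100% = cell-free medium wells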
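Cytotoxicity counter-line: IDH1KD HT-1080, 48 h, CellTiter-Glo. Curves classed by r2, magnitude and activity.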
HT1080-NT tox = kills 2HG-producing HT-1080-NT fibrosarcoma cells | 1.6% of 360,000 active | HT-1080-NT fibrosarcoma viability, CellTiter-Glo ATP luminescence, 48 h | Potency, µM (top dose mostly 46.1 µM), for inactives: at the highest dose activity, negative = less viability, hits mostly cytotoxic;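 further: NT is the 2HG producing partner of a matched IDH1 knockdown line; 0% = DMSO-treated cells and -100% = media-only wells without cells; nearly all actives have a fitted effect of over 55% in size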
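Fibrosarcoma NT cells, 750 per well in 5% FBS RPMI, were exposed to compound for 48 hours. Viability: CellTiter-Glo luminescence.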
MCF10A rereplic = DNA re-replication induction in MCF 10a cells; Potency, µM (top dose mostly 46.1 µM), without a hit: at the top dose activity, positive = re-replication, hits mostly activators; MCF 10A DNA re-replication, Hoechst nuclear intensity, 48 h; 2.9% of 350,000 active; further: % of control where 0% means no effect; nearly all actives have a fitted effect of over 50% in size
Numbers without * were called inactive; i = inactive; ? = inconclusive; · = not tested or not shown; ! = not confirmed by another sample; [ ] = remark or other dose. The call rests on the fitted dose curve; in most records, active means well fitted curve in the direction sought with a large enough effect; inconclusive means small, poorly fitted or top-dose-only effect, or another doubt; inactive means no such curve, though single readings can be large; an effect the other way counts as inactive or inconclusive. Potency means the concentration at half of the fitted maximal effect.

SMILES | SW480 rereplic | KB-3-1 tox | KB-V1 MDR tox | HT1080 IDH1KD tx | HT1080-NT tox | MCF10A rereplic
O=C1C2CC=CCC2C(=O)N1c1ccc(OCC(O)Cn2nnc3ccccc32)cc1 (stereo not drawn) | 0% | ? | 15µM* | -1% | 1% | 4%
COc1ccc(CCNCc2c(C(=O)O)c(C)n(Cc3cccc(Cl)c3)c2C)c(OC)c1OC | · | i | i | · | · | ·
CCC(=O)Nc1nc(C)c(-c2csc(Nc3cccc(O)c3)n2)s1 | ? | ? | ? | 0.46µM* | ? | 21µM*
O=C1NC(c2ccc(Cl)cc2)Nc2ccccc21 (stereo not drawn) | -9% | i | i | 5% | -7% | -41%
COCCNCCCOc1ccc(Cl)cc1Br | 30% | i | i | ? | ? | 7%
NC(=O)c1cnn2c(C(F)(F)F)cc(-c3ccccc3)nc12 | -9% | i | ? | -4%[9.24 µM] | -12% | 7%
COc1ccc(C)cc1NC(=O)N1CCN(S(=O)(=O)c2ccc3c(ccn3C)c2)CC1 | · | i | i | · | · | ·
CSc1nsc(SC)c1NC(=O)OCCc1ccccn1 | -7% | i | i | -1% | 0% | 3%
O=C(O)c1ccc(CNCc2ccccc2Cl)s1 | · | i | i | · | · | ·
CCOC(=O)CC(NC(=O)CCc1c(C)nc2c(c(C)nn2-c2ccc(C)c(C)c2)c1C)c1ccc(C)cc1 (stereo not drawn) | · | i | i | · | · | ·
O=C(O)c1ccccc1C(=O)Nc1ccccc1 | 3% | i | i | 1% | 10% | 1%
Oc1ccc(Cn2ccnc2)c2cccnc12 | ? | ? | i | ? | ? | 135%
O=C(c1ccc(COc2ccc3c(c2)CCC3)o1)N1CCN(c2ccccc2)CC1 | -4% | i | ? | -2%[9.24 µM] | ? | 8%
CCNCc1cc(Cl)c(OCc2ccccc2)c(OCC)c1 | 1% | i | i | ? | 16µM* | -10%
CCc1c(C)nc2ncnn2c1N1CCCC(C(=O)NCc2cccs2)C1 (stereo not drawn) | -9% | ? | 16µM* | 2% | -14% | 13%
C/C=C(\C)C(=O)OC1[C@H](OC(C)=O)C2(CO)C(CC1(C)C)C1=CCC3C4(C)CCC(O[C@@H]5O[C@H](C(=O)O)[C@@H](O[C@@H]6O[C@H](CO)[C@@H](O)[C@H](O)[C@H]6O)[C@H](O)[C@H]5O[C@H]5O[C@H](CO)[C@@H](O)[C@H](O)[C@H]5O)[C@](C)(CO)C4CCC3(C)[C@]1(C)C[C@H]2O (stereo partly drawn) | 2% | i | ? | · | · | 6.5µM*
O=Cc1cccnc1SCc1ccccc1 | 2.6µM* | ? | 15µM* | ? | ? | 20%
CCc1nc(C)c(-c2ccccc2)c(=O)[nH]1 | 18µM* | i | i | 9% | 12% | ?
O=C(CNC(=O)c1ccccc1F)NCCN1C(=O)S/C(=C\c2ccccc2Cl)C1=O | -5% | i | ? | 3% | 0% | 4%
COc1ccc2c(=O)c3c(=O)n(Cc4ccco4)c(C(C)C)nc3oc2c1 | -5% | i | 21µM* | -9% | 3% | 16%
CN(C)CCNC(=O)c1cccc2nc3c(ccc4ccccc43)nc12 | ? | 7.3µM* | 21µM* | ? | ? | -8%
CC1(C)N=C(N)N=C(N)N1c1cc(Cl)ccc1Cl | · | i | i | -2% | -1% | ·
O=C(Nc1ccc(Oc2ccccc2)cc1)c1csc([C@@H]2C[C@H](O)[C@@H](CO)O2)n1 | · | i | i | 2.6µM* | ? | ·
CCOC(=O)Cn1nc(Cc2ccccc2)c2ccccc2c1=O | -8% | i | i | -3% | -5% | 3%
CS(=O)(=O)N1CCc2cc(-c3csc(NC(=O)Cc4cccs4)n3)ccc21 | -6% | i | i | ? | 10µM* | 7%
SMILES | SW480 rereplic | KB-3-1 tox | KB-V1 MDR tox | HT1080 IDH1KD tx | HT1080-NT tox | MCF10A rereplic
COc1cc(C(=O)N2CCN(Cc3ccccc3C(F)(F)F)CC2)cc(OC)c1OC | 11% | i | 15µM* | 13% | 9% | ?
CCOc1cc(NC(=O)c2cccs2)c(OCC)cc1NC(=O)CCC(=O)NCC1CCCO1 (stereo not drawn) | 6.5µM* | i | i | 18% | 11% | ?
CNc1sc(C(=O)c2ccc(F)cc2)c(N)c1-c1nc2ccccc2s1 | 5.2µM* | i | i | 6.3µM* | 11µM* | 16µM*
CN1C=CC2=C(C#N)C(N)C(C#N)(C#N)C(c3ccccc3)C2C1 (stereo not drawn) | 7% | i | 15µM* | -4% | 0% | 12%
CCC(C)(C)NC(=O)C(c1cccn1C)N(Cc1ccccc1)C(=O)Cn1nnc2ccccc21 (stereo not drawn) | -4% | i | 2.6µM* | 20% | 8% | 6%
O=C(Cc1ccccc1)N1CCCC(c2nc(-c3ccc(S(=O)(=O)N4CCCC4)cc3)no2)C1 (stereo not drawn) | -3% | i | 9.2µM* | 6% | -7% | -6%
COc1ccccc1CNc1nccn(-c2ccccc2)c1=O | · | i | i | · | · | ·
CC(C(=O)Nc1cc([N+](=O)[O-])ccc1Cl)N1CCN(c2ccccc2O)CC1 (stereo not drawn) | 16% | ? | 10µM* | ? | ? | ?
O=C1c2ccccc2C(=O)C1c1ccc2ccccc2n1 | 0% | i | 2.6µM*! | ? | ? | ?
O=C1C2C3CCC(C3)C2C(=O)N1c1ccc(OS(=O)(=O)c2ccccc2)cc1 (stereo not drawn) | -5% | ? | 9.2µM* | -26% | -3% | 16%
CCOc1ccccc1C(=O)NC1(C(F)(F)F)C(=O)Nc2c1c(=O)[nH]c(=O)n2-c1ccccc1 (stereo not drawn) | · | i | ? | · | · | ·
CCOc1cccc(C(=O)Nc2ccc(-c3nc4ncccc4o3)cc2C)c1 | · | i | i | · | · | ·
Cc1cccc2cc(CN(Cc3ccco3)C(=O)Nc3cccc(C#N)c3)c(Cl)nc12 | 3% | i | 12µM* | 11µM* | ? | 14%
CCc1ccc(C(CNC(=O)c2ccc3c(=O)n(-c4ccccc4F)c(=S)[nH]c3c2)N(C)C)cc1 (stereo not drawn) | ? | i | i | 33µM* | ? | ?
CCOC(=O)CN1C(=O)S/C(=C\c2ccc(-c3ccc(C(=O)O)c(Cl)c3)o2)C1=O | 0.65µM* | i | i | 5% | 9% | 23µM*
COc1cc(/C=N/NC(=O)COc2cccc(F)c2)ccc1OS(=O)(=O)c1ccc(C)cc1 | ? | ? | 5.8µM* | ? | -1% | ?
O=S(=O)(Nc1ccc(S(=O)(=O)Nc2nccs2)cc1)c1ccc2c(c1)OCCO2 | ? | i | i | ? | -20% | 21µM*
COc1ccc(-n2c(=O)c3c(c4cc(OC)ccc4n3C)n(CCC(C)C)c2=O)cc1 | · | i | i | · | · | ·
Cc1cc(C)c2c(CC(=O)Nc3nnc(CC(C)C)s3)coc2c1 | · | i | i | · | · | ·
CN1CCN(C(=O)C(=O)Nc2c3c(nn2-c2cccc(Cl)c2)CSC3)CC1 | · | i | i | · | · | ·
